Compound activity (PubChem)
An excerpt weighted towards active compounds, which were near 2.4% of everything screened.
D2 antagonist: HTS Assay for Allosteric Antagonists of the Human D2 Dopamine Receptor: Primary Screen for Antagonists; D(2) dopamine receptor (Homo sapiens), P14416; 340,000 tested, 2% active; HEK293 TREx D2 cells, calcium flux, dopamine EC80; inhibition, % at 10 µM; AID 485344, 2010; in the data active = inhibition above about 30%; inactive = below that, where a call was filed; also: 0% is about no effect
Target sequence (P14416 whole entry, looked up): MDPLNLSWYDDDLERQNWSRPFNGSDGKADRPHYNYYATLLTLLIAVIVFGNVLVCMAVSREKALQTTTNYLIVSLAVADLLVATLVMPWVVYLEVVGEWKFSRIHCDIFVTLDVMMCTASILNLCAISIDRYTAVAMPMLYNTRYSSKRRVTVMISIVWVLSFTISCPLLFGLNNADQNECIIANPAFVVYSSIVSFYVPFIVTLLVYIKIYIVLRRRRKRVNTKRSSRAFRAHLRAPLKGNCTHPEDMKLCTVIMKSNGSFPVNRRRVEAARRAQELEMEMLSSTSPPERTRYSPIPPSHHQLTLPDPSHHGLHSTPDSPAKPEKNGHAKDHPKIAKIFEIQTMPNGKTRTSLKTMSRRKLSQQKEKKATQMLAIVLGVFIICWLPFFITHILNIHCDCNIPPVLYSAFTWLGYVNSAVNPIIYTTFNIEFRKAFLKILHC
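Calcium mobilization kinetics were recorded at 1 s intervals in tetracycline-induced HEK293 T-REx D2 cells, first for 180 s after compound addition and then 180 s after EC80 dopamine.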
D2 ag-1: HTS Assay for Allosteric Agonists of the Human D2 Dopamine Receptor: Primary Screen for Agonists | D(2) dopamine receptor (Homo sapiens), P14416 | HEK293 T-REx D2 cells, calcium flux agonist mode | activation, % at 2 µM | 340,000 tested, 0.53% active | AID 485358, 2010;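 active = activation over 3 SD above normal in the single-dose calcium agonist read, cut at about 30% in these data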; also: 0% is about no effect
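Agonism scored from kinetic calcium signal (1 read/sec, 180 s) following compound pin transfer, after a 10 s baseline. Cells: HEK293 Trex line expressing inducible D2 receptor coupled to calcium, dye-loaded after overnight culture at 30 C.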
D2 ag-2: Beta-Arrestin HTS for Positive Allosteric Modulators of the Human D2 Dopamine Receptor: Agonists | DiscoveRx PathHunter D2 beta-arrestin, luminescence, 90 min; 100% = 57 uM dopamine signal | activation, % (no concentration beside the values) | 360,000 tested, 0.084% active | AID 624465, 2012; in the data active = activation above about 40%
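Agonist mode: compounds alone added to overnight-plated D2 PathHunter cells for 90 min at 37 C, with 57 uM final dopamine (EC100) defining full response. Beta-arrestin recruitment detected by chemiluminescent reagent, read after 1 h at ambient temperature.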
D2 PAM-1: Beta-Arrestin HTS for Positive Allosteric Modulators of the Human D2 Dopamine Receptor: Potentiators; AID 624464, 2012; DiscoveRx D2 beta-arrestin cells, luminescence, 90 min; 100% = 57 uM dopamine signal; 360,000 tested, 0.23% active; potentiation, % (test concentration not listed); in the data active = potentiation above about 50%
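PathHunter beta-arrestin assay in DiscoveRx D2 cells. Compounds were added with an EC20 of dopamine (50 nM final) for 90 min at 37 deg C. Luminescence was read 1 h after detection reagent, with 57 uM dopamine as the EC100 control.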
D2 PAM-2: HTS Assay for Positive Allosteric Modulators of the Human D2 Dopamine Receptor: Primary Screen for Potentiators. D(2) dopamine receptor (Homo sapiens), P14416. HEK293 T-REx D2, calcium flux, EC20 dopamine potentiation. potentiation, % at 10 µM. 340,000 tested, 0.34% active. AID 485347, 2010;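 active = potentiation over 3 SD above the plate norm, cut at about 30% in these data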; also: 0% is about no effect
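Potentiation of an EC20 dopamine calcium response measured kinetically over 180 s, after a preceding 180 s compound-only read flagging agonists. Cells: inducible Hek293 Trex D2 line, 4000/well, cultured overnight at 30 C before dye loading.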
Numbers without * were called inactive.

Cc1ccc(S(=O)(=O)N2CCOCC2)cc1C(=O)OC1CCOC1=O (configuration not stated) was read as D2 antagonist 41*, D2 ag-1 0, D2 ag-2 -4, D2 PAM-1 -25 and D2 PAM-2 -10.
Cc1cc(=O)oc2c3c(cc(OCC(=O)NCC(=O)N[C@H](C(=O)O)C(C)C)c12)OC(C)(C)CC3 was read as D2 antagonist 30*, D2 ag-1 0, D2 ag-2 1, D2 PAM-1 3 and D2 PAM-2 14.
Cc1[nH]n2c(=O)c3c(nc2c1-c1ccc(F)cc1)CCCC3 was read as D2 antagonist 36*, D2 ag-1 -1, D2 ag-2 -6, D2 PAM-1 -17 and D2 PAM-2 -22.
`Nc1nnc(-c2ccccc2F)s1` gave D2 antagonist 45*, D2 ag-1 1, D2 ag-2 -2, D2 PAM-1 -5 and D2 PAM-2 11.
COc1ccc(-c2cc(C(=O)Nc3cc(C)on3)no2)cc1 was read as D2 antagonist 3, D2 ag-1 2, D2 ag-2 -1, D2 PAM-1 -9 and D2 PAM-2 -10.
`Cn1nnnc1SCC(=O)N1CCc2ccccc21` gave D2 antagonist 3, D2 ag-1 0, D2 ag-2 -1, D2 PAM-1 -7 and D2 PAM-2 -1.
For Cc1ccc(-n2nc(C)c(C(=O)NCCCN3CCN(c4ccccc4F)CC3)c2-n2cccc2)cc1 the results were D2 ag-1 0 and D2 PAM-2 0.
For CC1=CC(c2ccccc2)n2nc(NS(=O)(=O)c3ccc(C)cc3)nc2N1 (configuration not stated) the results were D2 antagonist 121*, D2 ag-1 -1, D2 ag-2 0, D2 PAM-1 -5 and D2 PAM-2 -3.
Screening O=C(Nc1nccs1)C1CCCN(S(=O)(=O)c2cccc3cccnc23)C1 (configuration not stated) returned D2 antagonist 39*, D2 ag-1 0, D2 ag-2 -2, D2 PAM-1 1 and D2 PAM-2 4.
For Cc1cccc(-n2nc([N+](=O)[O-])c(=NCc3cccnc3)n2O)c1 the results were D2 antagonist -6, D2 ag-1 0, D2 ag-2 inconclusive, D2 PAM-1 68* and D2 PAM-2 -4.
Screening COC(=O)c1[nH]c2cc(C)ccc2c1NC(=O)CN1CCN(c2ccccc2OC)CC1 returned D2 antagonist 70*, D2 ag-1 0, D2 ag-2 -4, D2 PAM-1 -35 and D2 PAM-2 -20.
COc1ccc(-c2nn(-c3ccccc3F)cc2CNCCn2nc(C)cc2C)cc1 was read as D2 antagonist 37*, D2 ag-1 0, D2 ag-2 -4, D2 PAM-1 -14 and D2 PAM-2 -19.
For COc1ccccc1-c1nnc2n(CCc3ccccc3)c(=O)c3ccccc3n12 the results were D2 PAM-2 -12.
`COCCNC(=O)/C(C#N)=C/c1ccc(N2CCOCC2)o1` gave D2 antagonist -12, D2 ag-1 13, D2 ag-2 -3, D2 PAM-1 -25 and D2 PAM-2 0.
Cc1ccc(S(=O)(=O)NCCc2nnc3ccc(SCC(=O)Nc4c(C)cc(C)cc4C)nn23)cc1 was read as D2 ag-1 0 and D2 PAM-2 3.
`Cc1cc2c(s1)Nc1ccccc1N=C2N1CCN(C)CC1` gave D2 antagonist 77*.
Screening c1nnc(-c2ccc3c(c2)OCO3)o1 returned D2 antagonist 31*, D2 ag-1 1, D2 ag-2 4, D2 PAM-1 5 and D2 PAM-2 -2.
CCn1c(C(=O)Nc2ccc(C)cc2C)cc2sc(Cl)cc21 was read as D2 PAM-2 -5.
For CC(C)c1ccc2nc(N)sc2c1 the results were D2 antagonist -19, D2 ag-1 0, D2 ag-2 1, D2 PAM-1 -6 and D2 PAM-2 -3.
CC(Sc1nnc(-c2ccccc2F)n1C1CC1)C(=O)N1CCCC1 (configuration not stated) was read as D2 antagonist -7, D2 ag-1 0, D2 ag-2 -3, D2 PAM-1 -2 and D2 PAM-2 6.
`COc1cc(C2=NOC(C(=O)Nc3ccc4c(c3)OCO4)C2)cc(OC)c1OC` (configuration not stated) gave D2 antagonist -3, D2 ag-1 -1, D2 ag-2 0, D2 PAM-1 5 and D2 PAM-2 11.
Screening Cn1nnnc1SCCCNCc1ccccc1OCc1ccc(F)cc1 returned D2 ag-1 -1 and D2 PAM-2 -32.
`Cc1ccsc1CN(C(=O)COc1cccc(C)c1C)C1CCS(=O)(=O)C1` (configuration not stated) gave D2 ag-1 4 and D2 PAM-2 -6.
For COC(=O)c1c(SC)nc2ccccc2c1OCc1ccccc1Cl the results were D2 ag-1 1 and D2 PAM-2 0.
Screening CCOC(=O)c1ccc(N(C(=O)c2ccco2)C(C(=O)NC2CCCC2)c2ccncc2)cc1 (configuration not stated) returned D2 antagonist 36*, D2 ag-1 0, D2 ag-2 3, D2 PAM-1 6 and D2 PAM-2 5.
CN(C)c1ccc(C(=O)N2CCCC(N3CCN(Cc4ccc5c(c4)OCO5)CC3)C2)cc1 (configuration not stated) was read as D2 antagonist 32*, D2 ag-1 1, D2 ag-2 -5, D2 PAM-1 -44 and D2 PAM-2 -23.
COc1cc(-c2nnc3sc(C4CCCCC4)nn23)cc(OC)c1OC was read as D2 antagonist -1, D2 ag-1 0, D2 ag-2 -2, D2 PAM-1 -35 and D2 PAM-2 69*.
CN1CCN(C2=Cc3ccccc3Sc3cc(F)ccc32)CC1 was read as D2 antagonist 80*, D2 ag-1 -1, D2 ag-2 -1, D2 PAM-1 -34 and D2 PAM-2 -26.
`CC1=C(c2ccc(C(C)C)cc2)S(=O)(=O)N=C1N1CCC(C(=O)NCc2ccccc2)CC1` gave D2 PAM-2 14.
For CCCCOc1ccc(C(=O)N(Cc2ccc(C(C)C)cc2)C2CCS(=O)(=O)C2)cc1 (configuration not stated) the results were D2 PAM-2 -4.
